High-throughput results deposited in PubChem BioAssay by National Center for Advancing Translational Sciences (NCATS).
Pol kappa inh – DNA polymerase kappa (human) inhibition | Potency, µM (doses to about 107 µM), for the others: at the top dose activity, negative = inhibition, hits mostly inhibitors | AID 588579 | 400,000 tested, 0.53% active | purified Pol kappa, fluorescent DNA synthesis assay, 10 min | Q9UBT6; note: % is set by controls: 0 for no effect and ±100 for the full control effect
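Pol kappa 10 nM + cpd, 15 min RT; start w/ substrate 50 nM final; fluorescence kinetic read, 0 and 10 min. Neg ctrl: buffer, no enzyme.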
POLI inh – inhibitors of human DNA polymerase iota; Q9UNA4; Pol iota fluorescent replication assay, 10 min; Potency, µM (titrated, usually from 115 µM), without a hit: at the highest dose activity, negative = inhibition, hits mostly inhibitors; 390,000 tested, 1% active
Target sequence (Q9UNA4 whole entry, looked up): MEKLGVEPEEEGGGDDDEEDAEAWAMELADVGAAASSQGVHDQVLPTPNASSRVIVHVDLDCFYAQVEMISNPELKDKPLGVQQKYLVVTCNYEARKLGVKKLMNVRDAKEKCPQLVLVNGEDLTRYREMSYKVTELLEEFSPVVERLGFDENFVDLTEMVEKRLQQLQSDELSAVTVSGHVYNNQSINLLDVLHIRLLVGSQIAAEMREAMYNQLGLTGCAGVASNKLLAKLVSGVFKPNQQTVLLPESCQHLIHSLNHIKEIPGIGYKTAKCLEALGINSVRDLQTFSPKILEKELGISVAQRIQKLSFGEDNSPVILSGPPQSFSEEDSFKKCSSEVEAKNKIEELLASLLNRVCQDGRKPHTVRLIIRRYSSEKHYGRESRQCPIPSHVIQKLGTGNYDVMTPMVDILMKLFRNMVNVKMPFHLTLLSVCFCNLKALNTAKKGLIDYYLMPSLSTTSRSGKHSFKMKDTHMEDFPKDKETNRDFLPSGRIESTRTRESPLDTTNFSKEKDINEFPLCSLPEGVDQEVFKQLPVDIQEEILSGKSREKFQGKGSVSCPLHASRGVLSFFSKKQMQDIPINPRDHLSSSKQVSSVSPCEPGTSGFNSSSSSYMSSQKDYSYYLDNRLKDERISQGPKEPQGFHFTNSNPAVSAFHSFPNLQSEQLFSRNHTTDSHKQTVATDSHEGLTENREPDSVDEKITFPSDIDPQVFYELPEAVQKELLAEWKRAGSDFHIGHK
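Pol iota at 10 nM preincubated 15 min with compounds at room temperature; reaction started with fluorescent substrate, 50 nM final. Fluorescence read kinetically at 0 and 10 min; buffer-only wells as negative control.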
FEN1 inhibitor – inhibitors of human flap endonuclease 1; P39748; Recombinant FEN1 flap cleavage, fluorescence, 15 min; Potency, µM (highest dose often 114 µM), inactives show top-dose activity change, negative = inhibition, hits mostly inhibitors; 390,000 tested, 0.35% active; AID 588795; note: % is set by controls: 0 for no effect and ±100 for the full control effect; nearly all actives have a fitted effect of over 65% in size
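Compounds are tested as a concentration series against 10 nM FEN1; after a 15 min room-temperature preincubation, 50 nM substrate starts cleavage, with plate reads at 0 and 15 min. Normalized responses are fitted by a Hill equation.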
Pol beta inh – DNA polymerase beta (human) inhibition; Potency, µM (doses to about 114 µM), for the others: top-dose activity change, negative = inhibition, usual class: inhibitors; Pol beta primer extension/strand displacement, fluorescence kinetic; 340,000 tested, 1.3% active; note: % is set by controls: 0 for no effect and ±100 for the full control effect
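Preincubation: enzyme (10 nM) with compound, 15 min, RT. Reaction: substrate added to 50 nM final. Reads: 0 and 10 min. Analysis: normalized, Hill fit.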
WRN inhibitor – blocks human WRN helicase; 360,000 tested, 0.46% active; Q14191; WRN helicase unwinding, fluorescent forked duplex, kinetic; Potency, µM (series often up to 114 µM), for inactives: top-dose activity change, negative = inhibition, actives largely listed as inhibitors; note: % is set by controls: 0 for no effect and ±100 for the full control effect; nearly all actives have a fitted effect of over 55% in size
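Screening of the MLSMR collection measured strand separation of a quenched forked DNA duplex (100 nM) by 20 nM WRN with 2 mM ATP, all final. Compounds were preincubated with enzyme 15 min at room temperature.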
POLH inh – DNA polymerase eta (human) inhibition; Q9Y253; recombinant Pol eta, fluorescent DNA replication assay; Potency, µM (top dose mostly 114 µM), for inactives: at the top dose activity change, negative = inhibition, hits mostly inhibitors; 390,000 tested, 1.2% active; note: % is set by controls: 0 for no effect and ±100 for the full control effect
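Fluorescent replication assay: 50 nM final substrate added after a 15 min room-temperature compound preincubation with 10 nM enzyme. Signal taken at 0 min and again at 10 min.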
An asterisk follows results filed as active; [ ] = dose if it differs, or a comment. In the library only some 2.4% were active in any assay of this set; here they are far more common. Calls come from the whole dose curve; as a rule, active = well fitted curve in the direction sought with a large enough effect; inconclusive = small, poorly fitted or top-dose-only effect, or another doubt; inactive = no such curve, though single readings can be large; an effect the other way counts as inactive or inconclusive. Potency is the fitted concentration of half-maximal effect.

`Nc1ccc(O)c(C(=O)O)c1` gave Pol kappa inh 1.06µM*.
Screening CC(=O)c1ccc(NC(=O)CSc2nnc3ccc(-c4ccc(Cl)cc4)nn23)cc1 returned Pol kappa inh -3.9%[60.1 µM], POLI inh 24.1%, FEN1 inhibitor -1.8%, Pol beta inh -21.6% and POLH inh -21.5%.
For Cc1ccnc2c1ccc1c(C)ccnc12 the results were Pol kappa inh 13.8%, POLI inh 25.1%, FEN1 inhibitor 25.1µM*, WRN inhibitor 4.9% and POLH inh -6.1%.
`Cc1nc2scc(-c3ccc(C(C)(C)C)cc3)c2c(=O)n1N` gave Pol kappa inh -24.6%, POLI inh inconclusive, FEN1 inhibitor -8.7%, Pol beta inh 1.9%, WRN inhibitor -9.4%[57.1 µM] and POLH inh 89.1µM*.
For Cc1ccc(O)c(C(=O)c2cc(C#N)c(=O)n(-c3c(C)n(C)n(-c4ccccc4)c3=O)c2)c1 the results were Pol kappa inh -20.9%, POLI inh -10.5%, FEN1 inhibitor 1.3%, Pol beta inh 4.9%, WRN inhibitor -15.9% and POLH inh -1.1%.
`COc1ccccc1/C=C(/CC(=O)NCc1ccc(F)cc1)c1nc2ccccc2s1` gave Pol kappa inh -16.9%, POLI inh inconclusive, FEN1 inhibitor -0.5%, Pol beta inh 44.7µM*, WRN inhibitor -8.5%[57.1 µM] and POLH inh inconclusive.
For COc1ccc(C2C=C3CNS(=O)(=O)C3CC2OC(=O)c2ccc(C(F)(F)F)cc2)cc1 (stereo unspecified) the results were Pol kappa inh -18.5%, POLI inh -17.9% and FEN1 inhibitor -22.9%.
Screening CN1C/C(=C/c2ccc(B(O)O)cc2)C(=O)/C(=C/c2ccc(B(O)O)cc2)C1 returned Pol kappa inh 6.7%[60.1 µM].
`O=[N+]([O-])c1cc(CN(CCO)CCO)ccc1O` gave Pol kappa inh inconclusive, POLI inh 25.1µM*, FEN1 inhibitor -10.3%, Pol beta inh 50.1µM*, WRN inhibitor -31.1% and POLH inh inconclusive.
Screening CN(C)CCP(=O)(c1ccccc1)c1ccccc1 returned Pol kappa inh -0.2%, POLI inh -1.4%, FEN1 inhibitor 13.8%, Pol beta inh 19.9%, WRN inhibitor -6.6% and POLH inh -14.8%.
COc1ccc(/C=C2/C(=O)N(Cc3ccccc3)N=C2C)cc1 was read as Pol kappa inh -2.7%, POLI inh 22.4µM*, FEN1 inhibitor 1.4%, Pol beta inh 70.2%, WRN inhibitor -33.7%[57.1 µM] and POLH inh -18.4%.
Screening Cc1ccccc1-n1c(=O)c2c3c(sc2n2cnnc12)CCCC3 returned Pol kappa inh 1.4%, POLI inh 14.8%, FEN1 inhibitor -0.4%, Pol beta inh -0.2% and POLH inh -17.2%.
For COc1ccc(CN2C(=O)N(c3ccccc3)C(=O)C2c2ccccc2)cc1COc1ccc(NC(C)=O)cc1 (stereo unspecified) the results were Pol kappa inh -1.4%, POLI inh inconclusive and FEN1 inhibitor -14.8%.
For CCc1ccc(NC(=O)CS(=O)CC(=O)Nc2ccc(-n3cnnn3)c(C)c2)cc1 (stereo unspecified) the results were Pol kappa inh -13.1%, POLI inh 13.9%, FEN1 inhibitor -22.9%, Pol beta inh 25.1µM*, WRN inhibitor -22.6% and POLH inh -2.3%.
`COc1ccc(N2C(=O)/C(=C\c3ccco3)N=C2SCC(=O)N(C(C)C)C(C)C)cc1Cl` gave Pol kappa inh -11.2%, POLI inh 5.2%, FEN1 inhibitor -4.9%, Pol beta inh 56.2µM*, WRN inhibitor 3.2% and POLH inh -9.9%.
CC(C)(C)c1ccc(C(=O)C[n+]2ccccc2Cl)cc1 was read as Pol kappa inh -28.6%, POLI inh -26.2% and FEN1 inhibitor -12.7%.
`CC(=O)c1ccc(OCC(O)CN2CCN(CCN3C(=O)c4cccc5cccc(c45)C3=O)CC2)cc1` (stereo unspecified) gave Pol kappa inh -34.5%, POLI inh inconclusive, FEN1 inhibitor inconclusive, Pol beta inh 14.1µM*, WRN inhibitor 16.5% and POLH inh inconclusive.
O=C(Nc1c(Cl)cccc1Cl)c1cc(-c2cccc(O)c2)on1 was read as Pol kappa inh 2.7%, POLI inh -16.8%, FEN1 inhibitor -5.7%, Pol beta inh 0.9% and POLH inh -19.2%.
Screening O=C(NCc1ccco1)c1ccc(Cn2c(=S)[nH]c3ccccc3c2=O)cc1 returned Pol kappa inh -29.6%, POLI inh 95.0%, FEN1 inhibitor -17.0%, Pol beta inh 20µM*, WRN inhibitor -27.6% and POLH inh inconclusive.
O=[N+]([O-])c1ccc(/C=N/Nc2ccnc3cc(Cl)ccc23)o1 was read as Pol kappa inh -21.9%, POLI inh inconclusive, FEN1 inhibitor inconclusive, Pol beta inh inconclusive, WRN inhibitor -10.9%[11.6 µM] and POLH inh inconclusive.
For O=C1c2c(O)cc(O)cc2O[C@@]12c1c(cc(O)c3c1O[C@H](c1ccc(O)cc1)[C@@H](O)C3)O[C@@H]2c1ccc(O)cc1 the results were Pol kappa inh inconclusive, POLI inh inconclusive, FEN1 inhibitor 50.1µM*, Pol beta inh -10.7%, WRN inhibitor -10.1%[11.6 µM] and POLH inh -19.3%.
For CCCN1CCC(=O)N(CCC#N)CC1 the results were Pol kappa inh -4.0%, POLI inh 12.8% and FEN1 inhibitor 22.4%.
For COc1ccc2c(c1)oc(=O)c1cc(OC)ccc12 the results were Pol kappa inh -4.5%, POLI inh -1.0%, FEN1 inhibitor 0.4%, Pol beta inh inconclusive, WRN inhibitor 0.6% and POLH inh -11.9%.
Screening Cc1c(-c2ccc(Cl)cc2)oc(=O)c2c(N)n(-c3ccccc3)nc12 returned Pol kappa inh -13.2%, POLI inh -3.7%, FEN1 inhibitor -9.3%, Pol beta inh 12.6µM*, WRN inhibitor -32.5% and POLH inh inconclusive.
Screening COc1ccc(CCNC(=O)C(=O)NCC(c2cccs2)S(=O)(=O)c2ccccc2)cc1 (stereo unspecified) returned Pol kappa inh -20.8%[60.1 µM], POLI inh 89.1µM*, FEN1 inhibitor 14.3%, Pol beta inh inconclusive and POLH inh -14.5%.
Screening O=C(CC1(O)C(=O)N(CCc2ccccc2)c2ccccc21)c1ccco1 (stereo unspecified) returned Pol kappa inh -7.9%, POLI inh -12.4%, FEN1 inhibitor -4.8%, Pol beta inh 9.0%, WRN inhibitor 1.8% and POLH inh inconclusive.
CC(Cc1c[nH]c2ccccc12)C(=O)O (stereo unspecified) was read as Pol kappa inh inconclusive, POLI inh 9.7%, FEN1 inhibitor 13.9%, Pol beta inh 7.08µM*, WRN inhibitor -5.1%[11.6 µM] and POLH inh 3.3%.
For O=c1cc(-c2ccccc2)oc2cc(O)c(O)cc12 the results were Pol kappa inh 3.16µM*.
